High-throughput results as filed in PubChem BioAssay.
G9a inh: blocks human histone lysine methyltransferase G9a; Q96KQ7; G9a H3K9 monomethylation, AlphaScreen, 2 h; Potency, µM (top dose mostly 102 µM), inactives show top-dose activity, negative = inhibition, most hits filed as inhibitors; hit rate 8.8% among 350,000; note: potency is the fitted concentration of half-maximal effect; % is set by controls: 0 for no effect and ±100 for the full control effect; nearly all actives have a fitted effect of over 75% in size
Target sequence (Q96KQ7 913-1193 limits assumed): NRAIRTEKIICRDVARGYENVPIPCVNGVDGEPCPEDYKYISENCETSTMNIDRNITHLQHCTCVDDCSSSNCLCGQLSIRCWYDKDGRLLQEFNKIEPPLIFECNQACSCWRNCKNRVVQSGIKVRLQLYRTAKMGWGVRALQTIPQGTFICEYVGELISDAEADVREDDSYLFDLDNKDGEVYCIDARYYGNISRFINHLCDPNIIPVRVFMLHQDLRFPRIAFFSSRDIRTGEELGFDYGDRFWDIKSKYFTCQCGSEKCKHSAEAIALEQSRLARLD
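Chemiluminescent proximity detection of H3K9 monomethylation, read after 10 min bead incubation in the dark. Reaction: 20 nM G9a, 500 nM biotin-H3K9 peptide, 20 uM SAM cofactor, 2 h, room temperature, following 15 min enzyme-compound preincubation.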
JMJD2A Tudor inh: blocks the human JMJD2A Tudor domain; Potency, µM (top dose mostly 114 µM), for inactives: at the highest dose activity change, negative = inhibition, actives largely listed as inhibitors; hit rate 4.4% among 390,000; O75164; AlphaScreen JMJD2A-Tudor / H3K4me3 peptide binding; note: potency is the fitted concentration of half-maximal effect; % is set by controls: 0 for no effect and ±100 for the full control effect; nearly all actives have a fitted effect of over 50% in size
L3MBTL1 inh: blocks human L3MBTL1; AlphaScreen L3MBTL1–H3K9me1 peptide binding; hit rate 0.66% among 230,000; Potency, µM (series often up to 57.1 µM), for inactives: top-dose activity, negative = inhibition, hits mostly inhibitors; Q9Y468; note: potency is the fitted concentration of half-maximal effect; % is set by controls: 0 for no effect and ±100 for the full control effect; nearly all actives have a fitted effect of over 60% in size
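L3MBTL1 (50 nM) pre-complexed 30 min with biotinylated H3(1-15)K9me1 peptide (75 nM), then compounds added for 30 min at room temperature; AlphaScreen streptavidin donor/nickel chelate acceptor beads (10 ug/mL final) read after 30 min dark incubation.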
HP1b binding inh: inhibitors of HP1-beta chromodomain binding to methylated histone tails; AID 540317; hit rate 0.56% among 390,000; P83916; Potency, µM (series often up to 114 µM), for inactives: at the top dose activity change, negative = inhibition, usual class: inhibitors; AlphaScreen HP1-beta / biotin-H3K9me3 peptide binding; note: potency is the fitted concentration of half-maximal effect; nearly all actives have a fitted effect of over 70% in size
Target sequence (P83916 whole entry, looked up): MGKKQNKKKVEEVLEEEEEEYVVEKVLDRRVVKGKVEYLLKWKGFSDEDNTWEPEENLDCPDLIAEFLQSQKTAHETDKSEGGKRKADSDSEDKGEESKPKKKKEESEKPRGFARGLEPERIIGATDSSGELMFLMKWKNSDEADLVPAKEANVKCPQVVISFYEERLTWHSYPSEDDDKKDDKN
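HP1-beta protein (50 nM final) preincubated 30 min at room temperature with biotinylated H3(1-18)K9me3 peptide (50 nM) in PBS pH 7.4, 0.01% Tween-20, then compound added for 30 min. AlphaScreen streptavidin donor/nickel chelate acceptor beads (10 ug/mL final), 30 min dark, luminescence read.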
PI5P4K alpha inh: blocks human PI5P4K alpha kinase activity | P48426 | max response, % | AID 652105 | PI5P4Kalpha enzyme, ADP-Glo luminescence, 60 min; hits give low values | hit rate 1.2% among 330,000; active = max response of -50% or lower; inconclusive = between -30% and -50%; inactive = -30% or higher; note: value at the top dose of about 77 µM; % is set by controls: 0 for no effect and ±100 for the full control effect
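Enzyme plus substrate dispensed, test compounds pinned in, then ATP (5 microM final) added. After 60 min at RT, ADP-Glo reagent 1 for 45 min and reagent 2 for 30 min preceded luminescence imaging.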
BAZ2B inh: BAZ2B (human) inhibition; Potency, µM (top dose mostly 114 µM), for the others: top-dose activity change, negative = inhibition, hits mostly inhibitors; AlphaScreen BAZ2B-H3K14Ac peptide displacement; hit rate 4.4% among 360,000; Q9UIF8; AID 504333; note: potency is the fitted concentration of half-maximal effect; % is set by controls: 0 for no effect and ±100 for the full control effect; nearly all actives have a fitted effect of over 60% in size
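In this displacement format the biotinylated H3(5-23) peptide acetylated at Lys14 serves as ligand at 50 nM, with BAZ2B at 50 nM in PBS pH 7.4 containing 0.01% Tween-20. Donor and acceptor beads are 10 ug/mL final.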
The depositor's hits bear a star; ? = inconclusive; / = no result given; ! = not confirmed by another sample; [ ] = dose if it differs, or a comment. Hits are enriched below; roughly 11% of the tested compounds scored in any of these assays. Unless noted, calls come from the whole dose curve; as a rule, active = well fitted inhibition curve with a large enough effect; inconclusive = small, poorly fitted or top-dose-only effect; inactive = no such curve, though single readings can be large or run the other way.

SMILES	G9a inh	JMJD2A Tudor inh	L3MBTL1 inh	HP1b binding inh	PI5P4K alpha inh	BAZ2B inh
O=S(=O)(Nc1ccncc1Cl)c1ccc2ccccc2c1	45µM*	1%	-3%	50%	2	-14%
COc1ccc(Oc2ncc3ncc(=O)n(CCC#N)c3n2)cc1	5%[12.7 µM]	/	/	/	/	/
COCCn1nnnc1CN(Cc1cc2cc(OC)c(OC)cc2[nH]c1=O)C1CCCC1	18%[59 µM]	1%	17%	25%	3	33%
O=C(CSc1nc2c([nH]c3ccccc32)c(=O)n1-c1ccc(Cl)cc1)N1CCCCCC1	2%[59 µM]	5%	/	29%[57 µM]	/	-3%
Cc1cccc(C)c1OCC(N)C(C)C (stereo not given)	3.8µM*	0%	-3%	33%	6	71µM*
C#CCOCCOCCOCCNc1nc(N2CCN(C(=O)CCCCCCCCCCNC(=O)Cn3cc(C[C@@H](C)O)nn3)CC2)nc(N2CCN(C(=O)CCCCCCCCCCNC(=O)[C@H](CCCN=C(N)N)n3cc(C[C@@H](C)CC)nn3)CC2)n1	-35%[2.33 µM]	45µM*	?	?	-76*	?
COc1ccc(CCNC(=O)CSc2nnnn2-c2cccc(C(C)=O)c2)cc1OC	2%[59 µM]	-13%	/	31%	/	-16%
Cc1cc(C(=O)NCc2ccccc2Cl)c2c(C)nn(-c3ccccc3)c2n1	-15%[59 µM]	-1%	/	-4%	/	6%[57.1 µM]
COC(=O)C1=C(C)N(Cc2ccccc2)C(=NCc2ccco2)N[C@H]1c1cccc(F)c1	/	?	-2%	20%	-10	/
O=C(COCc1cc(-c2ccc(F)cc2)on1)Nc1cc(F)ccc1F	5%[59 µM]	18%	/	69%	/	7%
O=[N+]([O-])c1ccc(Cl)c(/C=N/N2CCN(Cc3ccccc3)CC2)c1	40µM*	5%	-15%	29%	2	10µM*
COC(=O)c1cc(NC(=O)CC2C(=O)OCCN2Cc2ccccc2)cc(C(=O)OC)c1 (stereo not given)	-37%[59 µM]	-13%	/	23%	/	-18%
COc1ccc(C2NN=C(c3c[nH]c4ccccc34)C2O)cc1 (stereo not given)	22µM*	?	/	0%	-23	?
CC(=O)N1CCCc2cc(S(=O)(=O)N3CCN(c4ccccc4F)CC3)ccc21	-3%[59 µM]	-5%	/	22%[57 µM]	/	5%
COc1ccc(C(CNCC(O)COc2c(C)ccc(C)c2C)N(C)C)cc1 (stereo not given)	-19%	22µM*	/	3%	7	56µM*
COC(=O)c1ccc(-c2ccc(C3C4C=CCC(C)C4C(=O)N3Cc3ccccc3)c(F)c2)cc1 (stereo not given)	/	-17%	/	38%	/	/
COc1ccc(C=C2OC(=O)C(C(C)=O)=C2O)cc1	/	/	/	/	-54*	/
Cc1ccc(NC(=O)CSc2nc3ccc(NC(=O)CCc4ccccc4)cc3s2)c(C)c1	3%[59 µM]	-8%	/	14%	/	-10%
CC[N+](CC)(CC)CCOc1ccc(/C=C/c2ccccc2)cc1	9%[59 µM]	?	3%	13%	-7	56µM*
CC(=O)N1c2ccccc2CC1C(=O)N1CCN(c2cc(Cl)ccc2C)CC1 (stereo not given)	-2%[12.7 µM]	-16%	/	29%	/	-21%
Cc1ccc(/C(O)=C2\C(=O)C(=O)N(C)C2c2ccc(Br)cc2)cc1 (stereo not given)	?	-20%	4%	10%	2	3%
CC1(C)Cc2c(c(N3CCOCC3)nc3sc(C(=O)Nc4ccc(Cl)cc4)c(N)c23)CO1	10µM*!	-33%	/	-18%	-10	3%
O=C(O)c1cnn2c(C(F)(F)F)cc(-c3ccco3)nc12	50µM*	20µM*	-6%	20%	/	-32%
O=C1O[C@H](CO)[C@@H](O)[C@H](O)[C@H]1O	/	-17%	/	23%	-1	/
Cc1c(C)n(CC(O)CN2CCCCCC2)c2ccccc12 (stereo not given)	35µM*	?	-6%	-8%	3	?
SMILES	G9a inh	JMJD2A Tudor inh	L3MBTL1 inh	HP1b binding inh	PI5P4K alpha inh	BAZ2B inh
COc1ccccc1-c1cc(-c2ccc(C)cc2)nc(SCc2nnc(-c3ccccc3)o2)c1C#N	11µM*	-22%	-11%	-26%	-5	11%
CSC1=N/C(=C\c2ccccc2F)C(=O)S1	45µM*	-19%	5%	22%	11	-11%
C=CCNCCOCCOc1ccc(Cl)cc1C(C)(C)C	8.9µM*	2µM*	7%	-45%	9	50µM*
CCc1ccccc1NC(=O)c1cc(S(=O)(=O)N(CC)c2ccccc2)ccc1F	6%[59 µM]	-5%	/	28%	/	9%
COc1cc(C2CC(=O)N(Cc3cccc(F)c3)c3ccccc3S2)cc(OC)c1OC (stereo not given)	-1%[59 µM]	-19%	/	26%	/	-6%
Cc1nc2sc(C(=O)O)c(N)c2c2c1COC(C)(C)C2	3.2µM*	14µM*	-1%	11%	-15	7%
O=C(Cc1cc(C(=O)O)c2ccccc2n1)Nc1ccccc1	35µM*	-10%	/	30%	1	11%
CCn1cc(S(=O)(=O)CC(=O)Nc2ccc3c(c2)OCCO3)c2ccccc21	?	?	-4%	3%	-23	?
O=C(O)c1cccc(S(=O)(=O)Nc2ccc3[nH]c(=O)[nH]c3c2)c1	7%[59 µM]	-19%	/	68%	?	-32%
COc1ccc(-c2nsc(SCC(=O)NCc3ccc4c(c3)OCO4)n2)cc1	25µM*	4%	5%	50%	12	-4%
C#CCOCCOCCOCCNc1nc(N2CCN(C(=O)[C@H](CCC(=O)O)n3cc(CN)nn3)CC2)nc(N2CCN(C(=O)[C@H](CCCN=C(N)N)n3cc(C(N)[C@@H](C)CC)nn3)CC2)n1 (stereo not given in full)	/	?	0%	22%	0	/
Cc1cccc(OCCn2ccnc2)c1	?	5%	/	32%	3	-19%
O=C1N(Cc2cccc(Cl)c2)C[C@@H]2C[C@@H](c3c[nH]c4ccccc34)N3CCC[C@@]123	35µM*	?	-18%	-30%	-7	-31%
COc1cc(C)c(Cl)cc1S(=O)(=O)NCCc1c(C)[nH]c2ccccc12	-30%[59 µM]	?	/	-11%	/	32µM*
Clc1ccc(-c2csc(N/N=C/c3cccnc3)n2)c(Cl)c1	?	?	-10%	157%	4	?
Cc1nc(-c2ccc(F)cc2)c(CC(=O)N(C)CC(=O)Nc2ccc(Br)cc2C)s1	32µM*	-33%	1%	6%	4	-19%
COc1cc(C2Nc3cccc4cccc(c34)N2)ccc1OC(C)=O	14µM*	56µM*	?	-37%	?	?
CCc1ccc(C(=O)Cn2ccsc2=N)cc1	50µM*	-23%	/	5%	-2	?
CCN1CCN(C(=O)Cn2ncc3c4ccccc4n(Cc4c(C)cc(C)cc4C)c3c2=O)CC1	-30%[59 µM]	-31%	/	10%	/	?
Cc1cccc(N2NC(=O)/C(=C/c3ccc(-c4ccc(Cl)c(C(=O)O)c4)o3)C2=O)c1	13µM*	?	/	?	?	/
Clc1ccc(C=NN2CCCCCC2)cc1	/	35µM*	/	-33%	11	/
O=c1oc2cc([N+](=O)[O-])ccc2nc1/C=C(\O)c1cccc(Br)c1	20µM*	?	/	14%	1	?
